# Assay results published in the supplement of paper PMC8007513.
# Structures can show the parent of a compound that is named as a salt. ± gives the standard error. The campaign covered roughly 1,300 compounds. About 75 (6%) showed an effect of 50% or more. Only a selection was taken, and strong results are over-represented in it overall.
# System: Trichoderma virens ATCC 9645
# Experiment: growth yield (OD600) relative to untreated control; higher = less growth inhibition
# Settings: compound concentration: 100 uM
# Summary of the method: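 Trichoderma virens ATCC 9645 spores, from potato dextrose agar plates grown for 7 days, were brought to 15,000 spores ml^−1 in potato dextrose broth and dispensed as 100 μl aliquots into 96-well plates. Each aliquot received library compounds at 100 μM final, with or without a biocide at 200 ng ml^−1, before growth at 30 °C and OD600 readings on a BioTek EL800 at 40 h and 72 h. Growth is expressed relative to the control containing neither agent and represents means of duplicate screens.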
SMILES,growth yield (40 h),growth yield (72 h)
CN(C)[C@@H]1C(O)=C(C(N)=O)C(=O)[C@@]2(O)C(O)=C3C(=O)c4c(O)cccc4[C@@](C)(O)[C@H]3C[C@@H]12 [Tetracycline hydrochloride],95.9%,76.2 ± 15%
C=CCOC(Cn1ccnc1)c1ccc(Cl)cc1Cl (configuration not stated) [Enilconazole],3.49%,3.04 ± 0.32%
CCOC(=O)/C=C(C)/C=C/C=C(C)/C=C/c1c(C)cc(OC)c(C)c1C [Etretinate],110 ± 6.3%,107 ± 5.5%
CN(C)/N=N/c1[nH]cnc1C(N)=O [Dacarbazine],95.6 ± 1.9%,98 ± 3.4%
CC(=O)c1ccc2c(c1)N(CCCN(C)C)c1ccccc1S2 [Acetopromazine maleate salt],109 ± 5.9%,111 ± 4.1%
CO[C@H]1C[C@H](O[C@H]2[C@H](C)[C@@H](O[C@@H]3O[C@H](C)C[C@H](N(C)C)[C@H]3OC(C)=O)[C@@H](C)C[C@@]3(CO3)C(=O)[C@H](C)[C@@H](OC(C)=O)[C@@H](C)[C@@H](C)OC(=O)[C@@H]2C)O[C@@H](C)[C@@H]1OC(C)=O [Troleandomycin],100.5 ± 0.79%,98.4 ± 1.3%
COC(=O)C1=C(C)NC(C)=C(C(=O)OCCN(C)Cc2ccccc2)C1c1cccc([N+](=O)[O-])c1 (stereo not drawn) [Nicardipine hydrochloride],89.4 ± 5.2%,114 ± 7.8%
C=C1C[C@H]2[C@@H]3C=C(C)C4=CC(=O)CC[C@]4(C)[C@H]3CC[C@]2(C)[C@@]1(OC(C)=O)C(C)=O [Melengestrol acetate],96.6 ± 1.6%,94.5 ± 2.4%
C[C@@H](O)[C@H]1C(=O)N2C(C(=O)O)=C(SCCNC=N)C[C@H]12 [Imipenem],103 ± 2.2%,104 ± 2.2%
COC(=O)C1=C(C)NC(C)=C(C(=O)OC)C1c1ccccc1[N+](=O)[O-] [Nifedipine],44.2 ± 1.3%,53.1 ± 1.1%
CCC(=O)OCC(=O)[C@@]1(OC(=O)CC)[C@@H](C)C[C@H]2[C@@H]3CCC4=CC(=O)C=C[C@]4(C)[C@@]3(Cl)[C@@H](O)C[C@@]21C [Beclomethasone dipropionate],103 ± 7.8%,98.7 ± 3%
C#C[C@]1(O)CC[C@H]2[C@@H]3CCC4=Cc5oncc5C[C@]4(C)[C@H]3CC[C@@]21C [Danazol],83.39 ± 0.79%,87.15 ± 0.32%
O=C1C(O)=C([C@H]2CC[C@H](c3ccc(Cl)cc3)CC2)C(=O)c2ccccc21 [Atovaquone],95.1 ± 4.3%,97.4 ± 1.6%
CC1=C(CC(=O)O)c2cc(F)ccc2/C1=C\c1ccc([S+](C)[O-])cc1 (configuration not stated) [Sulindac],90.1 ± 1.1%,86.31 ± 0.73%
CC(C)c1c(C(=O)Nc2ccccc2)c(-c2ccccc2)c(-c2ccc(F)cc2)n1CC[C@@H](O)C[C@@H](O)CC(=O)O [Atorvastatin],106%,85.1 ± 10%
CCN(Cc1ccncc1)C(=O)C(CO)c1ccccc1 (stereo not drawn) [Tropicamide],99.6 ± 1.8%,102 ± 1.1%

SMILES,growth yield (40 h),growth yield (72 h)
CN1CC2c3ccccc3Oc3ccc(Cl)cc3C2C1 (configuration not stated) [Asenapine maleate],100 ± 1.3%,106 ± 1.3%
CCC(=O)O[C@@H](O[P@](=O)(CCCCc1ccccc1)CC(=O)N1C[C@H](C2CCCCC2)C[C@H]1C(=O)O)C(C)C [Fosinopril],109.8 ± 0.48%,103 ± 3.5%
CC(C(=O)O)c1ccc2c(c1)[nH]c1ccc(Cl)cc12 (stereo not drawn) [Carprofen],40.7 ± 15%,88.9 ± 8%
O=C(Nc1ccc([N+](=O)[O-])cc1Cl)c1cc(Cl)ccc1O [Niclosamide],96.1 ± 0.16%,96.59 ± 0.1%
CC(=O)[C@H]1CC[C@H]2[C@@H]3C=CC4=CC(=O)CC[C@@]4(C)[C@@H]3CC[C@]12C [Dydrogesterone],78.3 ± 1.1%,79.9 ± 2.1%
Clc1ccc(C(Cn2ccnc2)OCc2c(Cl)cccc2Cl)c(Cl)c1 (configuration not stated) [Isoconazole],2.06 ± 1.4%,1.68 ± 1.1%
Cc1nnc(NS(=O)(=O)c2ccc(N)cc2)s1 [Sulfamethizole],100.4 ± 0.32%,99.74 ± 0.1%
NS(=O)(=O)c1cc2c(cc1C(F)(F)F)NCNS2(=O)=O [Hydroflumethiazide],102 ± 2.4%,100 ± 3.1%
O=C(O)/C=C/c1ccc(Cn2ccnc2)cc1 [Ozagrel hydrochloride],110 ± 9.5%,106 ± 5.1%
C#CCN(C)Cc1ccccc1 [Pargyline hydrochloride],105 ± 2.1%,107 ± 2.9%
CN(C)CCCN1c2ccccc2Sc2ccc(C(F)(F)F)cc21 [Triflupromazine hydrochloride],74.66 ± 0.32%,92.1 ± 2.1%
"O=C(O)Cc1cc(I)c(Oc2ccc(O)c(I)c2)c(I)c1 [Tiratricol, 3,3',5-triiodothyroacetic acid]",28.9 ± 16%,46.6 ± 17%
CCCCN(CCCC)CCCOC(=O)c1ccc(N)cc1 [Butacaine],95.5 ± 4.9%,98.5 ± 4.1%
Clc1ccc(C(Cn2ccnc2)OCc2csc3c(Cl)cccc23)c(Cl)c1 (configuration not stated) [Sertaconazole nitrate],3.81%,2.73%
CCN1CCCC(OC(=O)C(c2ccccc2)c2ccccc2)C1 (configuration not stated) [Piperidolate hydrochloride],106 ± 0.79%,105 ± 1.8%
